Results filed as inconclusive are left out. Active and inactive are the calls of the source. The call rests on the fitted dose curve; in most records, active means well fitted curve in the direction sought with a large enough effect; inconclusive means small, poorly fitted or top-dose-only effect, or another doubt; inactive means no such curve, though single readings can be large; an effect the other way counts as inactive or inconclusive.
Legend:
[1] = molecular target: Phospholipid hydroperoxide glutathione peroxidase GPX4 (Homo sapiens) (UniProt P36969); assay: Primary qHTS Assay for Inhibitors of Recombinant Selenoprotein Glutathione Peroxidase 4 (GPX4) (AID 1845192); further: nearly all actives have a fitted effect of over 65% in size; on activity change, negative = inhibition: series mostly up to about 50 µM; on the % scale 0 is the no-effect control and ±100 the full control effect
Sequence of Phospholipid hydroperoxide glutathione peroxidase GPX4 (Homo sapiens) (P36969 whole entry, looked up): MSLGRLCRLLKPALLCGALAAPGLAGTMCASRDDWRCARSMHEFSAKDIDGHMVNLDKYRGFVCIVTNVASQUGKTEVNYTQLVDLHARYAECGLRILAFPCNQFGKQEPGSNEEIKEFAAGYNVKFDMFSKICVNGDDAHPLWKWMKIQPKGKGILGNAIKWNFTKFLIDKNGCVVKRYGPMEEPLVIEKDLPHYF
Outline: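 GR-coupled assay: recombinant GPX4 preincubated 30 min with compound at room temperature; final 200 nM GPX4, 1 mM GSH, 0.5 mM cumene hydroperoxide, 0.5 mM NADPH, 100 nM GR, 0.01% BSA, pH 7.5 Tris. NADPH fluorescence (340/450 nm) read at 0 and 15 min.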

[2] = molecular target: Luciferin 4-monooxygenase (Photinus pyralis) (UniProt P08659); assay: Primary firefly luciferase (FLuc) qHTS assay for identification of artifact compounds. (AID 1845220); further: nearly all actives have a fitted effect of over 60% in size;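 on activity change, negative = inhibition: series mostly up to about 54 µM; plate controls were DMSO vehicle for no effect and no enzyme for full effect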
Outline: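 D-luciferin and ATP (10 uM each, final) in Tris acetate buffer pH 7.6 were incubated with compounds for 15 min at room temperature. The reaction was started with 10 nM Photinus pyralis luciferase and luminescence read after 5 min. Percent inhibition was fitted to a 4-parameter Hill equation.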

[3] = Primary fluorescence-based thiol-reactive (MSTI) qHTS assay for identification of artifact compounds. (AID 1845221); further: nearly all actives have a fitted effect of over 65% in size; further: potency means the concentration at half of the fitted maximal effect;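 on activity change, negative = thiol reactive: series mostly up to about 54 µM; thiol-reactive compounds lower the probe fluorescence signal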
Outline: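 A multi-concentration qHTS design tested compounds against 4 uM MSTI, pH 7.4 phosphate-buffered saline. Plates were protected from light for 1 h at room temperature before imaging fluorescence.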

[4] = test system: Nanoluciferase (engineered Oplophorus gracilirostris luciferase); assay: Primary Nanoluciferase (NLuc) qHTS assay for identification of artifact compounds. (AID 1845222);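 further: series mostly up to about 54 µM; 0% = DMSO and -100% = no enzyme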
Outline: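 Diluted conditioned medium from NLuc-expressing S16 cells treated with compounds for 15 min at room temperature, then Nano-Glo substrate added; luminescence read after 5 min. Percent inhibition versus no-enzyme and DMSO controls fitted to 4-parameter Hill equation.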

[5] = Primary redox qHTS assay for identification of artifact compounds. (AID 1845223);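 further: 0% = DMSO and 100% = reference compound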
Outline: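 Amplex Red (25 uM) and HRP (250 mU/mL) in HBSS, with compounds for 15 min, then 250 uM DTT for 30 min, room temperature, dark. Fluorescence 525/598 nm read; normalized to DMSO and 10 uM DA3003; Hill fit.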

CC1CCC2(OC1)OC1CC3C4CC=C5CC(O)CC(O[C@@H]6OC[C@@H](O)[C@H](O)[C@H]6O)C5(C)C4CCC3(C)C1(O)C2C (stereo not given in full)
inactive: Potency [1] | Potency [2] | Potency [3] | Potency [4] | Potency [5]

COc1cc(/C=C/C(=O)O[C@H]2[C@H](O)[C@@H](CO)O[C@@]2(CO)O[C@H]2O[C@H](CO)[C@@H](O)[C@H](O)[C@H]2O)ccc1O
inactive: Potency [1] | Potency [2] | Potency [3] | Potency [4] | Potency [5]

C[C@H](C(=O)NC1CCCC1)N(C(=O)Cn1nnc(-c2ccc3c(c2)OCO3)n1)C1CCCCC1
inactive: Potency [1] | Potency [2] | Potency [3] | Potency [4] | Potency [5]

CC1(C)CC[C@]2(C(=O)O[C@@H]3O[C@H](CO)[C@@H](O)[C@H](O)[C@H]3O)CC[C@]3(C)C(=CCC4[C@@]5(C)CC[C@H](O[C@@H]6O[C@H](C(=O)O)[C@@H](O)[C@H](O[C@@H]7O[C@H](CO)[C@H](O)[C@H](O)[C@H]7O)[C@H]6O)C(C)(C)C5CC[C@]43C)C2C1 (stereo not given in full)
inactive: Potency [1] | activity change, negative = inhibition [2] -3.44% [at 11.6 µM] | activity change, negative = thiol reactive [3] 172% [at 11.5 µM] | activity, negative = inhibition [4] 3.94% [at 11.6 µM] | redox activity (% of DA3003) [5] 0.97% [at 11.5 µM]

CC(C)(F)C[C@@H](N[C@@H](c1ccc(-c2ccc(S(C)(=O)=O)cc2)cc1)C(F)(F)F)C(=O)NC1(C#N)CC1
inactive: Potency [1] | Potency [2] | Potency [3] | Potency [4] | Potency [5]

Cc1cccc(S(=O)(=O)N2CCC[C@@H]2CCN2CCC(C)CC2)c1
inactive: Potency [1] | Potency [2] | Potency [3] | Potency [4] | Potency [5]

CC(C)CCC(=O)CC1c2ccccc2C(=O)N1c1ccc2ccc(Cl)nc2n1 (stereo not given)
inactive: Potency [1] | Potency [2] | Potency [3] | Potency [4] | Potency [5]

C/C1=C\C[C@]2(C)C(=O)C(O)=C([C@H](C)CO)[C@H]2C/C=C(\C)[C@@H](O)CC/C(C)=C/CC1
inactive: Potency [1] | Potency [2] | Potency [3] | Potency [4] | Potency [5]

CC(=O)O[C@H]1C(=O)[C@@]2(C)[C@H]([C@H](OC(=O)c3ccccc3)[C@]3(O)C[C@H](OC(=O)[C@H](O)[C@@H](NC(=O)c4ccccc4)c4ccccc4)C(C)=C1C3(C)C)[C@]1(OC(C)=O)CO[C@@H]1C[C@@H]2O
inactive: Potency [1] | activity change, negative = inhibition [2] -3.6% [at 11.6 µM] | activity change, negative = thiol reactive [3] 52.3% [at 11.5 µM] | activity, negative = inhibition [4] 4.66% [at 11.6 µM] | redox activity (% of DA3003) [5] 1.32% [at 11.5 µM]

Cc1ccc(NC(=O)C(=O)NC2CC(C)(C)NC(C)(C)C2)cc1
inactive: Potency [1] | Potency [2] | Potency [3] | Potency [4] | Potency [5]

C[C@H](NC(c1cccc2[nH]c(=O)c(=O)[nH]c12)P(=O)(O)O)c1ccc(Br)cc1 (stereo not given in full)
inactive: Potency [1] | Potency [2] | Potency [3] | Potency [4] | Potency [5]

COC(=O)C[C@H]1C(C)(C)[C@H](OC(=O)C(C)C)[C@@]2(O)C(=O)[C@]1(C)C1CC[C@]3(C)C(CC(=O)O[C@H]3c3ccoc3)[C@]13O[C@@H]32 (stereo not given in full)
inactive: Potency [1] | Potency [2] | Potency [3] | Potency [4] | Potency [5]

COC(=O)N[C@H](C(=O)N1[C@@H]2CC[C@@H](C2)[C@H]1c1nc2ccc(-c3ccc4c(c3)C(F)(F)c3cc(-c5cnc([C@@H]6CCC7(CC7)N6C(=O)[C@@H](NC(=O)OC)C(C)C)[nH]5)ccc3-4)cc2[nH]1)C(C)C
inactive: Potency [1] | Potency [2] | Potency [3] | Potency [4] | Potency [5]

COc1cc2c(cc1OC)-c1[nH]nc(Nc3cccc(F)c3)c1C2
inactive: Potency [1] | Potency [2] | Potency [4] | Potency [5]
active: Potency [3] 1.89 µM

C=C1[C@H](OC(C)=O)[C@H]2[C@@H](OC(C)=O)[C@](C)(OC(C)=O)C[C@]2(OC(C)=O)C(=O)[C@H](C)/C=C/C(C)(C)C(=O)[C@H](OC(=O)C(C)CC)[C@H]1OC(C)=O (stereo not given in full)
inactive: Potency [1] | Potency [2] | Potency [3] | Potency [4] | Potency [5]

C=C1CC[C@H]2[C@@](C)(CCC(O)[C@@]2(C)CO)[C@@H]1CCC1=CCOC1=O (stereo not given in full)
inactive: Potency [1] | Potency [2] | Potency [3] | Potency [4] | Potency [5]

CC(=O)N[C@H]1[C@H](O[C@H]2CC[C@@]3(C)C(CC[C@]4(C)C3CC=C3[C@@H]5CC(C)(C)CC[C@]5(C(=O)OC5OCC(O)C(O)C5O)CC[C@]34C)C2(C)C)O[C@H](COC2OC(C)C(O)C(OC3OC(C)C(O)C(O)C3O)C2O)[C@@H](O)[C@@H]1O (stereo not given in full)
inactive: Potency [1] | outcome [2] inactive [at 11.6 µM] | activity change, negative = thiol reactive [3] 127% [at 11.5 µM] | activity, negative = inhibition [4] 4.87% [at 11.6 µM] | redox activity (% of DA3003) [5] 3.21% [at 11.5 µM]

COc1ccc(C[C@H](N)C(=O)N[C@@H]2[C@H](O)[C@H](n3cnc4c(N(C)C)ncnc43)O[C@@H]2CO)cc1
inactive: Potency [1] | Potency [2] | Potency [3] | Potency [4] | Potency [5]

O=C(O)CC(=O)OC[C@H]1O[C@@H](Oc2ccc3c(c2)OC[C@H]2c4cc5c(cc4O[C@@H]32)OCO5)[C@H](O)[C@@H](O)[C@@H]1O
inactive: Potency [1] | Potency [2] | Potency [3] | Potency [4] | Potency [5]

C=C1C(=O)O[C@@H]2[C@H]1CCC(C)=C1CCC(=O)O[C@]12C
active: Potency [3] 18.9 µM
inactive: Potency [1] | Potency [2] | Potency [4] | Potency [5]

CC(C(O)/C=C/C(C)(C)O)C1CCC2(C)C3C(=O)C=C4C(CCC(O)C4(C)C)C3(C)CCC12C (stereo not given)
inactive: Potency [1] | Potency [2] | Potency [3] | Potency [4] | Potency [5]

CC(C)=CCC/C(C)=C/CO[C@@H]1O[C@H](CO)[C@@H](O)[C@H](O)[C@H]1O
inactive: Potency [1] | Potency [2] | Potency [3] | Potency [4] | Potency [5]

CCC(C)C(=O)OC1CC(O)C23C4OCC5(C(O)CC2C1(C)C(O)O4)C3C(=O)C(O)C1(C)C(O)(c2ccoc2)CC2OC251 (stereo not given)
inactive: Potency [1] | Potency [2] | Potency [3] | Potency [4] | Potency [5]

O=C(Nc1nc2ccccc2n1CCc1ccccc1)c1ccccc1
inactive: Potency [1] | Potency [2] | Potency [3] | Potency [4] | Potency [5]

Fc1ccc2nc(CCC#Cc3ccccn3)cn2c1
inactive: Potency [1] | Potency [2] | Potency [3] | Potency [4] | Potency [5]

C=C[C@@]12COC(=O)C(=C)C1[C@@H](O)[C@H](C(=C)C(=O)OC)[C@@H](OC(=O)C(=C)CO)C2 (stereo not given in full)
inactive: Potency [1] | Potency [2] | Potency [4] | Potency [5]
active: Potency [3] 11.6 µM

CC[C@H]1OC(=O)[C@](C)(F)C(=O)[C@H](C)[C@@H](O[C@@H]2O[C@H](C)C[C@H](N(C)C)[C@H]2O)[C@](C)(OC)C[C@@H](C)C(=O)[C@@H](C)[C@H]2N(CCCCn3cc(-c4cccc(N)c4)nn3)C(=O)O[C@]12C
inactive: Potency [1] | Potency [2] | Potency [3] | Potency [4] | Potency [5]

C=C1C(OC(=O)/C(C)=C\C)[C@@]23CCC4[C@@](C)(CCC[C@@]4(C)C(=O)O)C2CC[C@H]1C3OC(C)=O (stereo not given in full)
inactive: Potency [1] | Potency [2] | Potency [3] | Potency [4] | Potency [5]

CC(=O)OC1CC2(C)C3=CCC4(C)C5C(O)C(O)C(C(C)C)C5(C)CCC4(C)C3CCC2C(C)(C)C1OC1OC(CO)C(O)C(O)C1O (stereo not given)
inactive: Potency [1] | Potency [2] | Potency [3] | Potency [4] | Potency [5]

CC(=O)O[C@@H]1c2c3c(cc(O)c2C(=O)O[C@@H]1C)O[C@@]1(C)[C@@H](O)C[C@H]2C(C)(C)C(=O)C=C[C@]2(C)[C@@H]1C3
inactive: Potency [1] | Potency [2] | Potency [3] | Potency [4] | Potency [5]

NC(=O)[C@H](O[C@@H]1O[C@H](CO)[C@@H](O)[C@H](O)[C@H]1O)c1ccccc1
inactive: Potency [1] | Potency [2] | Potency [4] | Potency [5]
active: Potency [3] 16.5 µM

C=C1CC2C(C)(CCC(=O)O)C(C(C)(C)O)CCC2(C)C2C(=O)OC(C)(C(=O)OC)C(=O)C12C (stereo not given)
inactive: Potency [1] | Potency [2] | Potency [3] | Potency [4] | Potency [5]

C=C(C(=O)OC)C1C(O)CC2(C)C(=O)CCC(O)(CO)C2C1O (stereo not given)
inactive: Potency [1] | Potency [2] | Potency [3] | Potency [4] | Potency [5]

CC(Nc1ncnc2nc[nH]c12)c1cc2cccc(Cl)c2c(=O)n1-c1ccccc1 (stereo not given)
inactive: Potency [1] | Potency [2] | Potency [3] | Potency [4] | Potency [5]

CCCCC1CCN(CCCC(=O)c2ccccc2C)CC1
inactive: Potency [1] | Potency [2] | Potency [3] | Potency [4] | Potency [5]

CC1(C)CC[C@]2(C(=O)O[C@@H]3O[C@H](CO)[C@@H](O)[C@H](O)[C@H]3O)CC[C@]3(C)C(=CCC4[C@@]5(C)CC[C@H](O[C@@H]6O[C@H](C(=O)O)[C@@H](O)[C@H](O)[C@H]6O)C(C)(C)C5CC[C@]43C)C2C1 (stereo not given in full)
inactive: Potency [1] | activity change, negative = inhibition [2] 0.101% [at 11.6 µM] | activity change, negative = thiol reactive [3] 258% [at 11.5 µM] | activity, negative = inhibition [4] 3.65% [at 11.6 µM] | redox activity (% of DA3003) [5] 15.1% [at 11.5 µM]

C=C1CCC2C(C)(COC(C)=O)CCCC2(C)C1CCC(C)CC(=O)O (stereo not given)
inactive: Potency [1] | Potency [2] | Potency [3] | Potency [4] | Potency [5]

CC(C)C[C@H](CC(=O)NO)C(=O)N[C@H](C(=O)N[C@@H](C)C(=O)NCCN)C(C)(C)C
inactive: activity change, negative = inhibition [1] -8.26% [at 9.73 µM] | activity change, negative = inhibition [2] -1.85% [at 11.6 µM] | activity change, negative = thiol reactive [3] 1.54% [at 11.5 µM] | activity, negative = inhibition [4] 2.44% [at 11.6 µM] | redox activity (% of DA3003) [5] 0.177% [at 11.5 µM]

CC(=O)O[C@@H]1c2c(C)coc2C(=O)[C@@]23O[C@@H]2CC[C@H](C)[C@@]13C
inactive: Potency [1] | Potency [2] | Potency [3] | Potency [4] | Potency [5]

O=C(/C=C/c1ccc(O)cc1)N[C@@H](Cc1ccc(O)cc1)C(=O)O
inactive: Potency [1] | Potency [2] | Potency [4] | Potency [5]
active: Potency [3] 7.36 µM

CCc1ccc(Cc2ccc3c(c2)[C@]2(OC3)O[C@H](CO)[C@@H](O)[C@H](O)[C@H]2O)cc1
inactive: Potency [1] | Potency [2] | Potency [3] | Potency [4] | Potency [5]

COc1cc(O)c2c(c1)C1=C[C@H](O)[C@@H](O)C[C@]1(C)OC2=O
inactive: Potency [1] | Potency [2] | Potency [3] | Potency [4] | Potency [5]

— PubChem BioAssay (NCATS)
